# MITF primary: MITF inhibitors, primary screen, biochemical, AlphaScreen, human; Microphthalmia-associated transcription factor (Homo sapiens), O75030; AlphaScreen MITF homodimerization, bead proximity signal; inhibition, % at 2.6 µM; 0.91% of 650,000 active; AID 1259374, 2018; in the data active means inhibition above about 50%;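 further: 0% = vehicle wells with protein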
# GPR151 ag: activators of human GPR151, primary screen, cell-based, PathHunter beta-arrestin, luminescence; activation, % at 11.2 µM; 1% of 650,000 active; G-protein coupled receptor 151 (Homo sapiens), Q8TDV0; AID 1508602, 2020; PathHunter beta-arrestin GPR151 cells; in the data active means activation above about 4.9%;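 further: 0% = median of compound wells and 100% = cells with positive control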
# FBW7 activator: FBW7 E3 ligase activators, primary screen, biochemical, AlphaScreen, human. AlphaScreen FBW7–phospho-cyclin E peptide binding, activator screen. normalized activity (activation), % at 26.1 µM. 0.13% of 650,000 active. AID 1259310, 2017; in the data active means normalized activity above about 1.9%;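 further: purified mutant Fbw7 with reduced substrate affinity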
# TEAD-YAP inh: TEAD-YAP interaction inhibition, primary screen, TEAD-YAP interaction inhibitor project, luminescence, HEK-TIYL cells; 1.4% of 640,000 active; inhibition, % at 9.12 µM; TEAD-Gal4/YAP UAS-luciferase luminescence; in the data active means inhibition above about 32%;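 further: 0% = median of test compound wells and 100% = reference inhibitor wells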
# GPR151 confirm: GPR151 activators, triplicate retest, confirmation, cell-based, PathHunter beta-arrestin, luminescence | 6,700 tested, under 10 active | shares compounds with GPR151 ag | GPR151 PathHunter beta-arrestin cells, 90 min; % of EA-reagent control over plate median | activation, % at 11.2 µM | AID 1508609, 2020;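 active means mean percent activation across replicates above the confirmation screen cutoff of 4.91%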
# GPR119 counter: GPR119 activators in beta-arrestin cells, counter-screen for GPR151 activator project, cell-based, PathHunter beta-arrestin, luminescence, triplicate; 0.3% of 6,700 active; AID 1508611, 2020; shares compounds with GPR151 ag; activation, % at 11.2 µM; 90 min; 0 = compound-well median, 100 = enzyme-acceptor control;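 active means mean percent activation in the counterscreen above 29.09%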;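 further: counterscreen on off-target GPR119 to flag nonselective hits from the GPR151 activator screen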
# Target sequence (Q8TDV5 whole entry, looked up): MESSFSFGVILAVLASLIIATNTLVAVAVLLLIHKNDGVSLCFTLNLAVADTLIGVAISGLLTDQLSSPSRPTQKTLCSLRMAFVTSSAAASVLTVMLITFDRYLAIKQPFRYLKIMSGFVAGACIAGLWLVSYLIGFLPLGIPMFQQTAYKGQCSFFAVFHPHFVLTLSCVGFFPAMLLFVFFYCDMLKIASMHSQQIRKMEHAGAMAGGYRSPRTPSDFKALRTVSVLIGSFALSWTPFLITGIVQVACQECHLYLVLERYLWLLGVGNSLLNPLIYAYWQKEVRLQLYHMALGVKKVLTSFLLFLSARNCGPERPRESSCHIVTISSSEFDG
# Numbers without * were called inactive; . = no result given. Most compounds without a hit are left out; they make up all but 3.4% or so of the library.
SMILES,MITF primary,GPR151 ag,FBW7 activator,TEAD-YAP inh,GPR151 confirm,GPR119 counter
COc1cc(/C=C/c2nnc3c4ccccc4ncn23)cc(OC)c1OC,-2,8.4*,0,1,1,9
COCCN1C(=O)CC(CC(=O)N(C)CC(C)C)(c2ccccc2F)C1=O (configuration not stated),7,-1,1,-2,.,.
CCOc1ccc(C(=O)Nc2nc3c(ccc4ccccc43)s2)cc1,5,5.5*,0,0,-1,-3
Clc1nc(NCc2ccccc2)c2ncn(-c3ccccc3)c2n1,5,5.0*,0,-19,2,-4
CS(=O)(=O)c1ccc(N2CCN(S(=O)(=O)c3cccs3)CC2)c(F)c1,7,2,0,-7,.,.
Cc1[nH]c(-c2ccc(F)cc2)cc1C(=O)N1CCOCC1,-8,5.8*,0,-12,0,0
CCCCC/C=C\C/C=C\C/C=C\CCCCCCC(=O)OCC,4,9.1*,.,.,0,4
COc1cc(NC(=O)c2c(C)cc3ccccn23)cc(OC)c1OC,18,7.3*,0,0,0,-2
CCn1c(=N)c(C(=O)NCCOC)cc2c(=O)n3cccc(C)c3nc21,8,-1,0,14,.,.
O=C(N/N=C/c1ccc(Cl)c([N+](=O)[O-])c1)c1cc(-c2ccccc2)n[nH]1,21,7.2*,0,-8,0,-10
C[C@@H](NC(=O)N[C@H]1C[C@H]2C(=O)N[C@H](CO)C(=O)N2C1)c1ccccc1,12,7.6*,0,16,1,6
N#Cc1ccc(CSc2nnc(-c3cccc(S(=O)(=O)N4CCCCC4)c3)o2)cc1,0,8.7*,0,-3,1,-7
Nc1c(C(=O)c2ccccc2)sc2nc3c(c(-c4cccs4)c12)CCCC3,23,-2,1,-10,.,.
CCOC(=O)c1c(NC(=O)c2ccccc2F)sc(C(=O)Nc2ccccc2C)c1C,3,7.9*,0,-5,1,13
O=C(COc1ccc(Cl)cc1)Nc1ccc(Cl)cn1,14,0,0,-31,.,.
COc1ccccc1CNc1ccc(C(=O)Nc2ccc(C)c(F)c2)cc1[N+](=O)[O-],-2,0,0,1,.,.
COc1ccccc1CNc1ccc(C(=O)Nc2ccc(C(C)C)cc2)cc1[N+](=O)[O-],-2,0,0,-8,.,.
COc1ccc(/C=N/NC(=O)c2cc(-c3ccc(F)cc3)n[nH]2)cc1,5,1,0,7,.,.
O=C(Nc1ccccc1)c1ccc(Cl)c(S(=O)(=O)NCc2ccccc2)c1,-2,8.2*,0,13,-1,-13
COC(=O)c1cc(CNC(=O)C(C)C)cc(NS(=O)(=O)c2ccccc2Cl)c1,-7,5.6*,0,-9,0,17
O=C(CNC1CCCCC1)Nc1c2c(nc3c1CCC3)CCC2,40,0,0,-7,.,.
CCOC(=O)c1c(C)n(-c2ccc(OC)cc2)c2c1cc(O)c1[nH]cnc12,6,0,0,-3,.,.
COc1ccc(NC(=O)CCCN2C(=O)CCC2=O)c(OC)c1,16,10*,0,3,-1,1
COc1ccc(C=O)cc1CSc1ccccn1,9,5.3*,0,12,-1,-6
COC(=O)C1=C(C)N(C)C(=S)NC1c1ccc(OC)c(OC)c1 (configuration not stated),-8,1,0,12,.,.
SMILES,MITF primary,GPR151 ag,FBW7 activator,TEAD-YAP inh,GPR151 confirm,GPR119 counter
COc1ccc(-c2nc(Nc3ccccc3)c3[nH]cnc3n2)cc1,-4,-1,0,5,.,.
CCOC(=O)C1=C(C)NC2=C(C(=O)CC(c3ccc(Cl)cc3)C2)C1c1cccc(OC)c1OC (configuration not stated),6,21*,1,7,-1,-8
CCC1CCCCN1S(=O)(=O)c1ccc(C(=O)Nc2nccs2)cc1 (configuration not stated),-4,5.1*,0,-1,0,2
COc1ccc(CC(=O)Nc2cc(Nc3ccccc3C(=O)NC[C@H](O)C(=O)N(C)C)ccn2)cc1,27,0,0,-3,.,.
O=C(N1CCCCCC1)N1CCN(C(=O)N2CCOCC2)CC1,-2,5.8*,0,-2,0,3
COc1ccc(CN2CCN(Cc3ccc(C(F)(F)F)cc3)CC2)cc1OC,24,-2,0,14,.,.
O=C(CC1S\C(=N/N=C/C=C/c2ccccc2)NC1=O)Nc1ccccc1F (configuration not stated),-11,7.8*,0,1,1,-3
Cc1nnc(NC(=O)CSc2cn(CCNC(=O)c3ccc(F)cc3)c3ccccc23)s1,19,0,0,-5,.,.
NC(=O)N1CCn2c3c(c4cc(C5CCCCC5)ccc42)CCCC31 (configuration not stated),-2,2,0,4,.,.
COc1ccc(OC)c(C(=O)CSc2ncn[nH]2)c1,8,3,0,-9,.,.
CCOc1cc(-c2noc(CCC(=O)NC)n2)cc(Br)c1OC,-17,6.6*,0,6,0,8
O=C(O)c1ccc(CNCCCc2ccccc2)s1,-10,1,0,-2,.,.
CC(C)CCn1nc(C(=O)NN)c2ccccc2c1=O,1,6.0*,0,-3,1,7
CCCCNCc1cc(Cl)c(OCC(=O)NC(C)(C)C)c(OCC)c1,-10,7.0*,1,8,0,6
COc1ccc(C2N(C(=O)CN3CCN(C)CC3)CCN2S(=O)(=O)c2ccc(C)cc2)cc1 (configuration not stated),-14,-1,0,2,.,.
O=C(CN1CCC(N2CCCCC2)CC1)NC(c1ccccc1)c1ccccc1,14,0,0,-6,.,.
COc1cccc(CC(=O)N2CCc3nnc(CNC(=O)CCc4cccnc4)n3CC2)c1,2,5.7*,0,-2,0,5
O=C1C2CC=CCC2C(=O)N1CC(=O)N1N=C(c2ccc(Cl)cc2)CC1c1ccco1 (configuration not stated),10,6.6*,0,5,2,-6
O=C(Nc1ccccc1N(C(=O)C1CC1)S(=O)(=O)c1cccs1)C1CC1,3,5.0*,0,3,0,15
CC(C)N(CCNC(=O)c1cccc(-c2ccc3c(ccn3C)c2)n1)C(C)C,-9,12*,2.2*,9,1,4
Cc1c(S(=O)(=O)N2CCN(c3ccccc3)CC2)c(=O)n(C)c(=O)n1C,8,8.2*,0,8,1,5
CC(C)(C)CN1CCNC(=O)C1CC(=O)NC1CCCCCCC1 (configuration not stated),11,11*,0,-13,-1,-4
CCC(=O)N1C(=O)CC(C)N(C(=O)CC)c2ccccc21 (configuration not stated),-7,5.9*,0,1,0,-1
